Measurements published in PubChem BioAssay (NCATS).
“And” between values parts separate entries of the source, which are not always exact repeats. Identical values can stand only once. Results filed as inconclusive are left out. Some compounds were tested as several samples or in several runs, with calls that do not always agree. The source made the active and inactive calls. Calls come from the whole dose curve; as a rule, active = well fitted curve in the direction sought with a large enough effect; inconclusive = small, poorly fitted or top-dose-only effect, or another doubt; inactive = no such curve, though single readings can be large; an effect the other way counts as inactive or inconclusive.

Experiments:
[1] = qHTS assay for measurement of the activity of small molecule inhibitors on Zika virus induced Caspase-3 activity in human iPSC derived neural progenitor cells (hNPCs) (AID 1224857); note: nearly all actives have a fitted effect of over 65% in size
In short: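 Cells were plated at 350 per well and grown 16 to 20 hours. Compound pretreatment lasted one hour, after which ZIKV (2 FFU/cell) was added for 6 hours. Percent inhibition was normalized between uninfected and infected controls.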

[2] = qHTS assay for measurement of the activity of small molecule inhibitors on Zika virus induced Caspase-3 activity in human astrocytoma cells (AID 1224859)
In short: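 Percent inhibition of virus-induced caspase-3/7 signal is calculated against uninfected and ZIKV-infected control cells. Cells are SNB-19, infected at 2 FFU/cell for 6 h after 1 h compound exposure.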

[3] = qHTS Screen of the MIPE 4.0 Collection Against Ewings Sarcoma (RDES) (AID 1259252); note: nearly all actives have a fitted effect of over 35% in size; note: potency is the fitted concentration of half-maximal effect
In short: (§1)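 Here, cells in 5% FBS RPMI were exposed for two days (48 h) to compound dilutions added four hours after plating. ATP-based CellTiter-Glo luminescence measured viability, normalized to vehicle and no-cell blanks.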

[4] = qHTS Screen of the MIPE 4.0 Collection Against Ewings Sarcoma (TC71) (AID 1259253); note: nearly all actives have a fitted effect of over 40% in size; note: potency is the fitted concentration of half-maximal effect
In short: as §1

[5] = qHTS Screen of the MIPE 4.0 Collection Against Ewings Sarcoma (EW8) (AID 1259255); note: nearly all actives have a fitted effect of over 35% in size; note: potency is the fitted concentration of half-maximal effect
In short: as §1

[6] = qHTS Screen of the MIPE 4.0 Collection Against Ewings Sarcoma (TC32) (AID 1259256); note: nearly all actives have a fitted effect of over 45% in size; note: potency is the fitted concentration of half-maximal effect
In short: as §1

[7] = P-glycoprotein substrates identified in KB-3-1 adenocarcinoma cell line, qHTS therapeutic library screen (AID 1346986); note: nearly all actives have a fitted effect of over 60% in size;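 note: potency is the fitted concentration of half-maximal effect; potency is for cytotoxicity meaning loss of cell viability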
In short: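 Resistance attributable to P-gp was assessed by comparing AC50 in KB-8-5-11 with parental KB-3-1 and by tariquidar reversal. Cells were exposed 72 h and viability read by CellTiter-Glo.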

[8] = P-glycoprotein substrates identified in KB-8-5-11 adenocarcinoma cell line, qHTS therapeutic library screen (AID 1346987); note: nearly all actives have a fitted effect of over 65% in size; note: potency is the fitted concentration of half-maximal effect
In short: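 Steps: plate 500 KB-8-5-11 cells/well in DMEM + 10% FCS (colchicine removed); pin compounds in dose-response; incubate 72 h, 37 degree C, 5% CO2; add CellTiter-Glo, 5 min; read luminescence.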

[9] = NS1 protein of Zika virus - qHTS assay to identify small molecule inhibitors in human HEK 293 cells (AID 1347053); note: nearly all actives have a fitted effect of over 55% in size; note: potency is the fitted concentration of half-maximal effect
In short: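 HEK 293; 20 h pre-culture, 37 C/5% CO2; cpd 1 h pre-infection; ZIKV MR766, MOI = 0.5, 24 h, 37 C; TR-FRET NS1 readout (two anti-NS1 Abs); norm. to no-virus vs infected.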

[10] = Identifying Small Molecule Inhibitors of Pancreatic Cancer Stem Cells (Panc1, Spheroid) (AID 1259359);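 note: potency is the fitted concentration of half-maximal effect; compound exposure lasted 48 h before reading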
In short: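 Cytotoxicity read by CellTiter-Glo luminescence after 48 h compound exposure at 37C; percent activity scaled between DMSO-treated cells and cell-free wells. Spheroid formats used cells pre-formed 14 days in stem cell media on hydrogel.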

Measured: Potency

Clc1cccc(-c2nnnn2Cc2cccnc2)c1Cl
inactive: [1] | [2] | [3] | [4] | [5] | [6] | [7] | [8] | [9]

Cc1ccc(CN2CCNCC2)cc1NC(=O)CNc1ccc(F)c(F)c1
inactive: [1] | [2] | [7] | [8] | [9]
active: [3] 6.62 µM | [4] 5.26 µM | [5] 26.4 µM | [6] 13.2 µM

O=C(O)C1(Cc2cccc(Nc3nccs3)n2)CCC(Oc2cccc(Cl)c2F)CC1 (configuration not stated)
inactive: [1] | [2] | [9]
active: [3] 4.69 µM | [4] 1.66 µM | [5] 0.743 µM | [6] 0.372 µM | [7] 0.517 µM | [8] 0.411 µM

Cc1cccc(C=NNc2cc(N3CCOCC3)nc(OCCc3ccccn3)n2)c1
inactive: [1] | [2]
active: [3] 18.7 µM | [4] 16.6 µM | [5] 16.6 µM | [6] 5.26 µM | [10] 23.5 µM | [9] 23.5 µM

Cc1nc(Nc2n[nH]c3c2CN(C(=O)N[C@H](CN(C)C)c2ccccc2)C3(C)C)c2sccc2n1
inactive: [1] | [2] | [8]
active: [3] 3.32 µM | [4] 1.32 µM | [5] 2.64 µM | [6] 7.43 µM | [9] 13.2 µM

COc1ccc(C(=O)CC2(O)C(=O)Nc3c(Cl)ccc(Cl)c32)cc1 (configuration not stated)
inactive: [1] | [2]
active: [3] 2.35 µM | [4] 3.32 µM | [5] 1.48 µM | [6] 1.66 µM | [8] 2.64 µM and 1.16 µM | [9] 1.05 µM

CC1COC2(CCN(c3nc(=O)c4cc(C(F)(F)F)cc([N+](=O)[O-])c4s3)CC2)O1 (configuration not stated)
inactive: [1] | [2] | [3] | [4] | [5] | [6] | [8] | [9]

Cc1cc(N2CCOCC2)cc2[nH]c(-c3c(NC[C@@H](O)c4cccc(Cl)c4)cc[nH]c3=O)nc12
inactive: [1] | [2] | [9]
active: [3] 0.118 µM | [4] 0.59 µM | [5] 20.9 µM | [6] 1.87 µM | [8] 14.8 µM and 18.4 µM

Nc1cccc(-c2cc3c(Oc4cccc(O)c4)ncnc3[nH]2)c1
inactive: [1] | [2] | [9]
active: [3] 2.35 µM | [4] 4.18 µM | [5] 3.32 µM | [6] 2.96 µM | [8] 20.9 µM

C[C@@H]1COC(Nc2ccc3ncnc(Nc4ccc(OCc5nccs5)c(Cl)c4)c3c2)=N1
active: [3] 2.64 µM | [4] 3.72 µM | [5] 20.9 µM | [6] 10.5 µM | [8] 20.9 µM
inactive: [1] | [2]

Cc1cc(Nc2ncnc3ccc(-c4ccc(CNCCS(C)(=O)=O)o4)cc23)ccc1Oc1ccn2ncnc2c1
active: [3] 18.7 µM | [4] 14.8 µM | [5] 16.6 µM | [6] 16.6 µM
inactive: [1] | [2] | [8] | [9]

NC(=O)c1cccc2cn(-c3ccc([C@@H]4CCCNC4)cc3)nc12
inactive: [1] | [2] | [8]
active: [3] 1.87 µM | [4] 3.72 µM | [5] 7.43 µM | [6] 2.35 µM | [9] 11.8 µM

COc1ccc2c(OCc3nnc4ccc(-c5ccccc5)nn34)ccnc2c1
inactive: [1] | [2] | [3] | [4] | [5] | [6] | [8] | [9]

Cc1c(C)n(Cc2ccc(-c3ccccc3C(=O)O)cc2)c2ccc(C(=O)N[C@@H](C)c3ccc([N+](=O)[O-])cc3)cc12
inactive: [1] | [2] | [3] | [4] | [5] | [6] | [8] | [9]

Cc1coc2c1C(=O)C(=O)c1c-2ccc2c1CCCC2(C)C
inactive: [1] | [2] | [3] | [4] | [5] | [9]
active: [6] 0.0037 µM
inactive and 9.2 µM (active): [8]

CCS(=O)(=O)c1cccc(-c2cc(C(=O)NC3CCN(C)CC3)c(C)c3[nH]c4ncc(C)cc4c23)c1
active: [3] 0.743 µM | [4] 3.32 µM | [5] 0.118 µM | [6] 0.235 µM | [9] 13.2 µM
inactive: [1] | [2] | [8]

CCc1cc2c(cc1N1CCC(N3CCOCC3)CC1)C(C)(C)c1[nH]c3cc(C#N)ccc3c1C2=O
inactive: [1] | [2] | [3] | [4] | [5] | [6] | [9]

CC(C)c1noc(N2CCC(COc3ccc(-c4ccc(S(C)(=O)=O)cc4)nc3)CC2)n1
inactive: [1] | [2] | [3] | [4] | [5] | [6] | [8] | [9]

CNC(=O)c1nn(C)c2c1C(C)(C)Cc1cnc(Nc3ccc(N4CCN(C)CC4)cc3)nc1-2
inactive: [1] | [2]
active: [3] 1.66 µM | [4] 1.87 µM | [5] 2.96 µM | [6] 2.35 µM | [8] 2.35 µM and 1.46 µM
